Bioassay records as filed in PubChem BioAssay.
TIM10 inh = inhibits growth of TIM10 yeast strain; S. cerevisiae TIM10 strain growth, BacTiter-Glo luminescence, 24 h; inhibition, % at 10 µM; actives 1.4% (n = 330,000); AID 463195;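 active means inhibition of 40% or more at the single tested concentration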;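 further: wild-type TIM10 isogenic control strain grown at permissive 25 °C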
tim10-1 inh = inhibits growth of tim10-1 mutant yeast; actives 2.2% (n = 330,000); inhibition, % at 20 µM; S. cerevisiae tim10-1 ts strain growth, BacTiter-Glo, 24 h;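 active means inhibition of at least 40%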;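 further: mutant grown at 25 °C; 0% = DMSO wells with yeast and 100% = wells holding no yeast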
NLRP3 yeast inh = blocks the NALP3 inflammasome reconstituted in yeast; Yeast reconstituted NLRP3/ASC/caspase-1, beta-gal luminescence, 24 h; inhibition, % at 10 µM; actives 0.39% (n = 330,000); AID 2825;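 active means inhibition of 50% or more; inactive means inhibition below 50%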;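 further: plate controls were induced DMSO wells for no effect and uninduced yeast grown without galactose for full effect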
PfHsp90 yeast 2 = growth inhibition of yeast expressing Plasmodium Hsp90; S. cerevisiae expressing PfHsp90, BacTiter-Glo ATP, 48 h; yeast lacking PDR1 and PDR3 efflux regulators; inhibition, % at 9.4 µM; actives 0.32% (n = 310,000);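 active means every replicate shows inhibition above about 80%, whatever the replicate mean, limit read from the data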;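 further: 0% = DMSO neutral controls and 100% = 20 µM radicicol positive controls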
tim23-1 inh = tim23-1 yeast growth inhibition; actives 1.3% (n = 330,000); inhibition, % at 20 µM; S. cerevisiae tim23-1 growth, BacTiter-Glo luminescence, 24 h;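 active means growth inhibition of the mutant yeast at or above 50%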;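 further: temperature-sensitive mutant grown at 25 °C; plate controls were DMSO-treated mutant yeast for no effect and medium wells lacking yeast for full effect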
tim10-1 conf = tim10-1 yeast growth inhibition, confirmed | inhibition, % at 20 µM | actives 56% (n = 7,400) | shares compounds with tim10-1 inh | S. cerevisiae tim10-1 ts strain growth, BacTiter-Glo, 24 h;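 active means inhibition of yeast growth at or above a set limit in either of two repeat tests at 20 µM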;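 further: tim10-1 mutant grown at permissive 25 °C to find synthetic lethal compounds; 0% = DMSO yeast wells and 100% = medium wells without yeast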
tim10 confirm = confirmation of TIM10 yeast growth inhibitors; inhibition, % at 10 µM; shares compounds with TIM10 inh; actives 63% (n = 4,600); S. cerevisiae tim10 strain growth, BacTiter-Glo luminescence, 24 h;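 active means inhibition of yeast growth at or above a set limit in either of two replicates at 10 µM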;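 further: this counterscreen used the strain with wild-type TIM10; 0% = yeast with DMSO and 100% = medium wells lacking yeast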
tim23-1 confirm = confirmation of tim23-1 mutant yeast growth inhibitors | shares compounds with tim23-1 inh | actives 83% (n = 4,400) | inhibition, % at 20 µM | S. cerevisiae tim23-1 growth, BacTiter-Glo luminescence, 24 h;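 active means inhibition above about 39% in either of two replicate wells at 20 µM, limit read from the data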;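 further: temperature-sensitive tim23-1 mutant grown at 25 °C; 0% = DMSO wells with yeast and 100% = medium wells without yeast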
* marks the source's active call; other numbers are inactive results; ? = inconclusive; · = not tested or not shown. Shown are actives, neighbours in structure and some others; about 3.7% of the full set was active somewhere.

SMILES	TIM10 inh	tim10-1 inh	NLRP3 yeast inh	PfHsp90 yeast 2	tim23-1 inh	tim10-1 conf	tim23-1 confirm	others
COc1c(N)c2ccccc2[nH]c1=O	-16.9	-2.2	13.6	·	6.8	·	·
CCC(SC1=NCCS1)C(=O)Nc1ccc(S(N)(=O)=O)cc1 (stereo unspecified)	-2.5	-0.8	0.7	7.1	-1.2	·	·
CCOc1ccc(N=C2SC(C(=O)Nc3ccccc3C#N)C(N)=C2C(=O)Nc2ccc(Cl)cc2)cc1 (stereo unspecified)	-0.3	11.5	17.3	-23.6	15.9	·	·
N/C(=N\OC(=O)C12CC3CC(CC(C3)C1)C2)c1ccccc1	78.7*	64.5*	13.3	-36.5	70.4*	53.7*	70.9*	tim10 confirm=77.9*
O=C(Nc1ccccc1N1CCOCC1)c1ccc([N+](=O)[O-])o1	90.1*	79.6*	12.6	109.0*	70.0*	80.1*	70.8*	tim10 confirm=93.6*
COc1ccc2ccccc2c1/C=N/NC(=S)Nc1cc(S(=O)(=O)N2CCOCC2)ccc1N1CCOCC1	-3.0	27.0	21.0	-23.2	28.1	·	·
CCC(=O)NC(c1cc(Cl)c2cccnc2c1O)C1CC1 (stereo unspecified)	9.5	40.4*	16.3	4.1	57.6*	19.2	57.8*
Cc1ccc(S(=O)(=O)c2c(C)nn(C(C)(C)C)c2OC(=O)c2ccco2)cc1	31.0	46.5*	18.0	0.5	64.4*	31.6*	46.5*
O=C1N2c3ccccc3CCc3cccc(c32)C1(O)C(F)(F)F (stereo unspecified)	29.6	47.2*	-35.5	-2.0	50.5*	43.5*	54.8*
O=C(NNc1nc2ccc(Cl)cc2s1)c1cc(-c2cccs2)nc2ccccc12	18.8	50.5*	14.0	102.8*	51.6*	34.6*	54.3*
O=C(O)CSCC(=O)Nc1ccc(Cl)cc1C(F)(F)F	-8.1	0.9	14.6	-16.2	7.5	·	·
COc1ccc(S(=O)(=O)NC(C)C(=O)NCCN2CCOCC2)cc1Cl (stereo unspecified)	1.9	-2.3	-12.1	-5.9	3.5	·	·
O=C(NC1CCCCCC1)c1ccc([N+](=O)[O-])s1	29.3	57.3*	26.5	·	63.2*	50.0*	48.2*
CCC(Sc1nnc2c3ccccc3n(CC)c2n1)C(=O)Nc1sc2c(c1C#N)CCCC2 (stereo unspecified)	15.0	18.1	9.9	·	17.5	·	·
CC(C)(C)C(=O)NC(n1cnc2c(N3CCOCC3)ncnc21)C(Cl)(Cl)Cl (stereo unspecified)	11.6	13.6	8.8	-9.9	22.0	·	·
C=CCNC(=O)/C(C#N)=C/c1c(C)nn(-c2ccccc2)c1Cl	66.7*	70.7*	33.7	-14.6	72.0*	76.2*	72.3*	tim10 confirm=65.2*
O=C(NC1CCCC1)c1ccc(Cl)s1	-11.3	-15.5	10.2	0.7	6.4	·	·
O=C(Nc1ccc(Cl)c(Cl)c1)N1N=CCC1c1ccccc1 (stereo unspecified)	32.8	56.4*	7.8	3.0	52.3*	45.6*	57.4*
O=C(/C=C/c1cccc(C(F)(F)F)c1)Nc1cccc(C(F)(F)F)c1	57.7*	55.0*	-15.1	105.2*	72.0*	56.1*	69.4*	tim10 confirm=53.5*
COc1ccc(-n2c3c(c(=O)[nH]c2=O)C(NS(=O)(=O)c2ccc(Cl)cc2)(C(F)(F)F)C(=O)N3)cc1 (stereo unspecified)	-10.4	8.1	-4.2	0.7	2.0	·	·
O=C(/C=C/c1cccc([N+](=O)[O-])c1)c1cccs1	69.5*	57.5*	26.4	93.2*	51.9*	51.6*	49.4*	tim10 confirm=71.8*
C#CCNC(=O)C1=C[C@H](c2cn(C(C)=O)c3ccccc23)[C@@H](CCCO)[C@H](OCC)O1	-2.7	-20.6	0.3	11.9	1.9	·	·
CC(C)(C)c1ccc(C(=O)NCCC(=O)NNC(=O)COc2ccccc2F)cc1	6.4	-2.7	4.8	-15.1	8.9	·	·
Cc1ccc(/C=C/C(=O)Nc2sc(C)c(C)c2C(=O)OC(C)C)o1	1.7	13.6	6.4	-96.9	10.9	·	·
O=C1SC(SCc2ccccc2)=N/C1=C\c1ccco1	42.8*	56.7*	10.2	-19.2	54.1*	40.0*	57.9*	tim10 confirm=48.9*
SMILES	TIM10 inh	tim10-1 inh	NLRP3 yeast inh	PfHsp90 yeast 2	tim23-1 inh	tim10-1 conf	tim23-1 confirm	others
CCOC(=O)C1Nc2ccccc2C2c3ccccc3CC12 (stereo unspecified)	34.9	50.1*	40.0	8.2	59.1*	51.5*	60.0*
N#C/C(=C\c1c(Cl)cccc1Cl)c1nc2ccccc2o1	40.2*	73.4*	-5.3	-45.3	61.7*	75.5*	74.0*	tim10 confirm=-15.0
NC(=O)c1cccc2c1-c1ccccc1/C2=N/NC(N)=S	12.4	-12.7	27.0	-0.1	19.8	·	·
O=C(CNc1cccc(C(F)(F)F)c1)Nc1cccc(S(=O)(=O)N2CCCC2)c1	17.0	22.9	-3.9	·	16.0	·	·
O=C(Nc1ccc(Oc2cccnc2)cc1)C1CCN(Cc2ccc(F)cc2)CC1	-0.2	28.7	25.2	6.6	3.9	·	·
COc1ccc(-c2oc3cccnc3c2C#CC2(O)CCCCC2)cc1	41.5*	48.2*	-12.6	·	58.3*	10.9	47.6*	tim10 confirm=26.1
S=c1[nH]nc(-c2ccc(Cl)cc2)n1/N=C/C=C/c1ccco1	36.2	44.6*	1.4	-5.6	51.4*	29.5	37.9
Cc1sc2ncnc(OCC(=O)Nc3ccc4c(c3)OCCO4)c2c1C	-0.6	-39.9	1.1	-10.8	-2.6	·	·
CC(C)Cc1ccc(-c2cc(=O)[nH][nH]2)cc1	6.9	59.0*	1.7	0.2	53.4*	28.0	43.9*
Cc1cccc(N2CCN(C(=S)NCc3ccco3)CC2)c1C	19.6	55.1*	20.3	-40.7	53.0*	47.7*	43.0*
COc1ccc(NC(=O)/C(Cl)=C(/Cl)S(=O)Cc2ccccc2)cn1 (stereo unspecified)	69.2*	48.6*	21.8	119.0*	86.4*	33.7*	13.9	tim10 confirm=83.9*
COCCNC(=O)/C(C#N)=C/C=C/c1ccccc1	3.1	22.6	-6.1	39.8	20.5	·	·
C=C(C)COc1ccc(-c2[nH]ncc2Oc2ccc(OC)cc2)c(O)c1	28.5	-15.5	13.4	?	43.5	·	·
CCOC(=O)c1c(N)sc2c(O)c(Br)ccc12	53.2*	49.5*	-15.2	-37.8	51.8*	50.1*	-24.1	tim10 confirm=46.7*
CCCN(C(=O)C1CSC2(C)CCC(=O)N12)c1c(N)n(Cc2ccccc2)c(=O)[nH]c1=O (stereo unspecified)	3.5	6.7	-1.1	7.3	-6.0	·	·
Cc1cccc(NC(=S)NNC(=O)c2ccc(Br)o2)c1	27.8	26.2	24.9	19.0	11.6	·	·
CCOc1cccc(CNc2ccc(O)cc2)c1OCc1ccc(Cl)cc1	21.4	42.6*	21.0	13.2	60.4*	31.5*	59.0*
CC(C)CN1C(=O)/C(=C(/C#N)C(=O)NC2CCCCC2)c2ccccc21	79.1*	72.0*	-2.8	·	64.0*	71.2*	50.1*	tim10 confirm=78.9*
Cc1cc2nc(/C=C/c3nc4cc(C)c(C)cc4[nH]3)[nH]c2cc1C	·	·	·	-11.2	·	·	·
